Inconclusive results are not listed. The source made the active and inactive calls. The call rests on the fitted dose curve; in most records, active means well fitted inhibition curve with a large enough effect; inconclusive means small, poorly fitted or top-dose-only effect; inactive means flat fitted curve, though single readings scatter.

The nature of the assay: Identification of antibody-drug conjugate (ADC) payloads which are substrates of ATP-binding cassette drug efflux transporters: ABCB1-HEK293-pcDNA cell line. The settings on record: HEK293 empty-vector (pcDNA) control viability, CellTiter-Glo, 48 h. An excerpt:
Antibody-drug conjugates (ADCs) feature an antibody recognizing a specific protein joined to a potent toxic payload. Numerous antibody-drug conjugates have received FDA approval; however, clinical resistance arises. Resistance mechanisms include decreased expression or mutation of the antibody target, impaired payload release, or increased expression of ATP-binding cassette (ABC) efflux transporters associated with multidrug resistance. We therefore sought to characterize the interaction of ABC multidrug transporters with ADC payloads. We performed a high-throughput screen with 27 common ADC payloads using cells lines expressing ABC transporters P-glycoprotein (P-gp, encoded by ABCB1) or ABCG2 (encoded by ABCG2). Confirmatory assays were also performed using cells transfected to express P-gp, ABCG2, or MRP1 (encoded by ABCC1). Several commonly used ADC payloads were substrates of P-gp, including calicheamicin gamma1, monomethyl auristatin E, DM1, and DM4. All the pyrrolobenzodiazepines tested - SJG136, SGD-1882, SG2057, and SG3199 - were substrates of P-gp, ABCG2, and MRP1. […] These findings highlight the risk of transporter-mediated resistance with certain ADC payloads and underscore the importance of selecting payloads that evade ABC transporter recognition in future ADC development.
HEK-293 cells were transfected with empty vector (pcDNA) or vector containing the human ABCB1 (MDR-19), ABCG2 (R-5), or ABCC1 gene (MRP1) and were maintained in EMEM with 2 mg/mL G418 added to maintain transporter expression. The HeLa derivative KB-3-1 and the P-gp overexpressing KB-8-5-11 subline were maintained in DMEM; KB-8-5-11 additionally received 100 ng/mL colchicine. H460 parental cells were obtained from the Division of Cancer Treatment and Diagnosis Tumor Repository, National Cancer Institute at Frederick, MD and were cultured in RPMI. The ABCG2 expressing subline H460 MX20 was generated by selecting H460 cells in 20 nM mitoxantrone. Media in all cases was supplemented with 10% FBS and 1% penicillin-streptomycin. We explored 27 common ADC payloads, in two orthogonal, paired cell line sets-a drug selected and transfected set for each transporter--to identify substrates of the ABC transporters P-gp and ABCG2. Compounds were sourced from Levena Biopharma (San Diego, CA), Selleck Chem (Houston, TX), ChemieTek (Indianapolis, IN), or Microsource Discovery Systems (Gaylordsville, CT). Screening was performed as previously described. Briefly, cells were plated at a density of 500 cells/well in 1536 well plates with compounds added using a 1536-head pin tool (Kalypsys, San Diego CA). Cells were incubated with cytotoxic drugs and processed with CellTiter Glo reagent (Promega, Madison, WI) to determine viability after 48 hours. […]
Background: In ATP-based viability assays light output follows the ATP content of the culture.
Consider `CC[C@H](C)[C@H](NC(=O)[C@H]1CCCCN1C)C(=O)N(C)[C@H](C[C@@H](OC(C)=O)c1nc(C(=O)N[C@@H](Cc2ccccc2)C[C@H](C)C(=O)O)cs1)C(C)C`, for which the Potency is 1.3 nM (active).

Turning to `COc1cccc2c1C(=O)c1c(O)c3c(c(O)c1C2=O)C[C@@](O)(C(=O)CO)CC3OC1CC(N2CCOC(OC)C2)C(O)C(C)O1` (some centres undefined), the Potency was 1.7 nM (active). The value for `CC[C@@]1(O)C(=O)OCc2c1cc1n(c2=O)Cc2cc3ccccc3nc2-1` was 11.8 nM (active); that for `COc1cc2cc(C(=O)N3C[C@@H](CCl)c4c3cc(O)c3ccccc43)[nH]c2c(OC)c1OC` was 1.5 nM (active).

The record behind these values is PubChem BioAssay AID2061306 (National Center for Advancing Translational Sciences (NCATS), 2025).
